# Experimental data as given in PubChem BioAssay AID686971 (National Center for Advancing Translational Sciences (NCATS), 2013).
# The campaign covered roughly 360,000 compounds. About 7,500 (2.1%) were called active. Not shown: some 8% with an inconclusive outcome. The sample holds actives, similar compounds and a random draw of the others, so the mix is not that of the screen. A number with no mark means an inactive call. The call rests on the fitted dose curve; in most records, active means well fitted cell-killing curve with a large enough effect; inconclusive means small, poorly fitted or top-dose-only effect, or effect the other way, or another doubt; inactive means no such curve, though single readings can be large or run the other way.
# Assay: qHTS for induction of synthetic lethality in tumor cells producing 2HG: qHTS for the HT-1080-IDH1KD cell line;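 on activity, negative = toxicity: 0% = DMSO wells and -100% = cell-free medium wells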
# Conditions: HT-1080 IDH1 knockdown viability, ATP luminescence, 48 h; series mostly up to 46.1 µM; activity, negative = toxicity: at the top concentration
# How it was run: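 CellTiter-Glo luminescence after 48 h compound exposure at 37 degrees C of IDH1-knockdown HT-1080 cells in 5% FBS RPMI. %Activity scaled between DMSO wells and cell-free media wells, with curves fitted and assigned curve classes.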
# Potency means the concentration at half of the fitted maximal effect.
SMILES,"activity, negative = toxicity [%]",Potency
CC1(C(=O)Nc2ccc3c(c2)OCCO3)CSCC(=O)N1CCOc1ccccc1 (stereo not given),1.72,
CN(C)C(=O)c1cccc(-c2cnc3c(NC=O)cc(-c4ccc(F)cc4)cn23)c1,,23.1 µM (active)
CC1(C(=O)NS(=O)(=O)c2cccs2)CCN1C(=O)Cc1ccc(-c2ccccc2)cc1 (stereo not given),0.115,
COc1ccc(S(=O)(=O)N2CCC(C(=O)NCCC(=O)NCCc3cccc(F)c3)CC2)cc1,3.72,
CCN(CC(=O)Nc1ccc(NC(C)=O)cc1)C(=O)C1CC(=O)N(c2ccc3c(c2)OCCO3)C1 (stereo not given),4.52,
CCCNC(=O)C1(C)CCN(C(=O)c2cc(F)ccc2C)C1 (stereo not given),28.1,
O=C1OCCOC2CCCc3oc(-c4ccccc4)c1c32 (stereo not given),6.75,
CN1OC[C@@H]2CN(S(=O)(=O)c3cccc(C(F)(F)F)c3)[C@H](c3ccc(-c4cc5ccccc5o4)cc3)C[C@@H]21,1.74,
CN(C)CCCN(C(=O)c1ccc(S(=O)(=O)N2CCCCCC2)cc1)c1nc2ccc(Br)cc2s1,,16.4 µM (active)
Cc1cccc(NC(=O)c2nc[nH]c2C(=O)NCC(=O)OCc2ccccc2)c1,6.4,
CC(=O)Nc1ccc(Nc2c3ccccc3nc3ccccc23)cc1,,14.6 µM (active)
Cc1cc(C)c2c(=O)n3c(nc2c1)C(CC(C)C)NC(=O)c1cc2ccccc2cc1-3 (stereo not given),-0.851,
Cc1cc(-c2ccc(C)c(S(=O)(=O)NCCCN(Cc3ccccc3)C(C)C)c2)on1,-2.16,
C/C(=N\NC(=O)c1cc(-c2ccc(O)cc2)nc2ccccc12)c1cccnc1,-5.02,
O=C(NCc1ccccc1)C1c2ccccc2OCC(=O)N1C1CC1 (stereo not given),6.38,
Cc1cccc(CN2CCC(CNC(=O)Nc3ccc(F)c(Cl)c3)CC2)c1,,14.6 µM (active)
CC1=C(C(=O)N2CCOCC2)CC(CC(=O)NCCCN(C)C)C(=O)N1Cc1ccc(C(C)(C)C)cc1 (stereo not given),20.4,
COc1ccc(S(=O)(=O)NC(=O)C2(C)CCN2C(=O)c2ccccc2CCc2ccccc2)cc1 (stereo not given),0.309,
O=C1C(=O)N(CC2COc3ccccc3O2)c2ccccc21 (stereo not given),0.0538,
COc1ccc(/C=C/C(=O)Nc2ccc(C34CC5CC(CC(O)(C5)C3)C4)cc2)cc1OC,,2.59 µM (active)
COc1ccc(C(=O)N2CC3(C)CC2CC(C)(C)C3)cc1OC (stereo not given),-4.16,
CC(=O)Nc1cnc(-c2ccc(O)cc2C)cn1,-2.01,
COc1ccc(-c2nnc(NC(=O)CS(=O)(=O)c3ccc(Cl)cc3)o2)c(OC)c1,9.75,
Cc1csc(SCC(=O)Nc2ccc(C)c(S(=O)(=O)N(C)C)c2)n1,-1.02,
CC(C)(C)CC(C)(C)NCC(O)COCCOc1ccc(Br)cc1 (stereo not given),,20.6 µM (active)

SMILES,"activity, negative = toxicity [%]",Potency
Cn1cc(CN2CCC(C(O)CCc3ccccc3)CC2)c(-c2ccccc2F)n1 (stereo not given),-16.8,
Cc1cc(C(=O)Nc2nnc(C3CC3)s2)c(C)s1,-1.67,
CCc1nc2c(=O)[nH]cnc2o1,6.79,
COc1ccc(-n2nc3c(N4CCC(C(=O)NCc5ccccc5)CC4)nnc(C)c3c2C)cc1,-28.5,
CC1=C(C(=O)N(C(C)C)C(C)C)CC(CC(=O)NCC2CCCCC2)C(=O)N1Cc1ccccc1 (stereo not given),-0.475,
C[C@H]1CN([C@@H](C)CO)C(=O)CCCn2cc(nn2)CO[C@@H]1CN(C)C(=O)Nc1ccccc1,1,
c1ccc(CNCc2ccc(CNCc3ccccc3)cc2)cc1,-9.72,
CC1C(=O)Nc2ccccc2N1C(=O)c1c(F)cccc1F (stereo not given),-5.49,
COc1cc(OC)c(C(=O)NCc2ccc3c(c2)OCO3)cc1OC,-0.101,
CN(C)c1cccc(NC(=O)c2ccc(-c3ccc(F)c(F)c3)c3ccoc23)c1,-0.432,
COc1ccc(OC)c(CN2C(=O)CCC2(C)c2nnnn2Cc2ccccc2)c1 (stereo not given),9.52,
O=C(CCCn1c(=O)[nH]c2cc(Cl)ccc2c1=O)NCCN1CCN(c2ccccc2)CC1,-1.58,
Cc1cc(C)cc(C(=O)NCCN2CCOCC2)c1,2.86,
CSc1ncnc2c1ncn2CCCNCc1cccs1,-0.667,
COc1ccc(CN2C(=O)C(CC(=O)NCCCCc3ccccc3)CC(C(=O)N3CCOCC3)=C2C)cc1 (stereo not given),8.09,
Cc1cccc(CS(=O)(=O)c2ncc(Cl)c(C(=O)Nc3ccc(F)cc3)n2)c1,,16.4 µM (active)
CCOc1ccccc1NC(=O)Cn1nnc(C(=O)NCc2cccs2)c1N,,0.411 µM (active)
C=CCSc1nsc(NC(=O)Nc2cccc(C(C)=O)c2)n1,,16.4 µM (active)
Nc1ncnc2c1ncn2[C@@H]1O[C@H](C(=O)N2CCCN(Cc3ccccc3F)CC2)[C@@H](O)[C@H]1O,12.2,
O=C(Oc1ccc([N+](=O)[O-])cc1)c1ccc2ccccc2n1,-24,
COc1ccc(C(O)c2nc(-c3ccc(OC)nc3)cs2)cc1 (stereo not given),5.6,
CCN(C(=O)Nc1cccc2ccccc12)c1ccccc1,-4.17,
CCOC(=O)N1CCN(C(=O)c2ccc(S(=O)(=O)Nc3cccc(C(F)(F)F)c3)cc2)CC1,-0.977,
CCOC(=O)c1ccccc1OC(=O)Oc1ccccc1C(=O)OCC,-13.5,
CCCCN(CCCC)CC(O)Cn1c2ccccc2c(=O)c2ccccc21 (stereo not given),0.0158,
